GPR151 ag: activates the human receptor GPR151. activation, % at 11.2 µM. 1% of 650,000 active. Q8TDV0. PathHunter beta-arrestin GPR151 cells, luminescence. AID 1508602; in the data active means activation above about 4.9%;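 further: 0% = median of compound wells and 100% = cells with positive control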
MITF inh: inhibitors of human MITF; AlphaScreen MITF homodimerization, bead proximity signal; 0.91% of 650,000 active; inhibition, % at 2.6 µM; O75030; in the data active means inhibition above about 50%;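 further: 0% = vehicle wells with protein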
Target sequence (O75030 whole entry, looked up): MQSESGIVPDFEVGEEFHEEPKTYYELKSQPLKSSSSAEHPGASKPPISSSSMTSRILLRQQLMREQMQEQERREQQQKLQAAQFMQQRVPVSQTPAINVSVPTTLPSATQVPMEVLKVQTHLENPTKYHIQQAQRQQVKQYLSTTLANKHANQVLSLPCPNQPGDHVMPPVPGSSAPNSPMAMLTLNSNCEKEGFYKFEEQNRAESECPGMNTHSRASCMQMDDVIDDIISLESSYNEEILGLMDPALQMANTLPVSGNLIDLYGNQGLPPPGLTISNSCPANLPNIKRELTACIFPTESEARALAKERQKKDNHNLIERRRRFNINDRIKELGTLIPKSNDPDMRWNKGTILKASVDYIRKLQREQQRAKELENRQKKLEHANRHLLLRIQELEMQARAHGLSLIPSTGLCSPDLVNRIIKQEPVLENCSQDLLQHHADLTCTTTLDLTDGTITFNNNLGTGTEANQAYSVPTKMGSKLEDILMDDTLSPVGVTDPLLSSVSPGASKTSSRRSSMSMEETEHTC
TEAD-YAP block: TEAD-YAP interaction inhibition | HEK-TIYL cells, TEAD-Gal4/YAP UAS-luciferase luminescence | 1.4% of 640,000 active | inhibition, % at 9.12 µM; in the data active means inhibition above about 32%;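 further: 0% = median of test compound wells and 100% = reference inhibitor wells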
FBW7 activator: activators of human E3 ligase FBW7. Q969H0. AlphaScreen FBW7–phospho-cyclin E peptide binding, activator screen. normalized activity (activation), % at 26.1 µM. 0.13% of 650,000 active. AID 1259310; in the data active means normalized activity above about 1.9%;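 further: purified mutant Fbw7 with reduced substrate affinity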
MITF inh conf: confirmation of human MITF inhibitors | 16% of 4,700 active | shares compounds with MITF inh | AlphaScreen MITF homodimerization, biotin/His-MITF beads | AID 1259372 | inhibition, % at 2.6 µM;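 active means inhibition above a cutoff derived from the DMSO control wells, cut at about 28% in these data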;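 further: 0% = MITF dimer wells with DMSO only; inhibitors lower the bead chemiluminescence by keeping MITF from dimerizing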
AlphaScreen DR: optically interferes with AlphaScreen signal in dose response. shares compounds with MITF inh. AlphaScreen optical interference counterscreen, cell-free. IC50, µM. 6% of 480 active. AID 1259373; call rule not given here
AlphaScreen intf2: counter-screen: compounds optically interfering with AlphaScreen | shares compounds with MITF inh | LysRS AlphaScreen counterscreen, signal interference, triplicate | inhibition, % at 2.6 µM | 7.6% of 4,700 active | AID 1259376;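 active means inhibition above a cutoff derived from the DMSO control wells, cut at about 30% in these data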
* hit, by the source's call; . = not tested or not shown. This is a sample that favours compounds with a hit; in the whole collection about 3.5% have one here.

SMILES	GPR151 ag	MITF inh	TEAD-YAP block	FBW7 activator	MITF inh conf	AlphaScreen intf2	others
COCCOC(=O)C1=C(C)NC(=O)CC1c1cc([N+](=O)[O-])ccc1Cl (stereo not drawn)	-0.5	-1.5	5.5	-0.2	.	.
Cc1ccc(N2C(=O)C3C4CC(=O)C(c5ccccc54)C3C2=O)cc1 (stereo not drawn)	0.8	-3.4	5.1	-0.2	.	.
CCOC(c1ccccc1)c1ccc2c(c1)CN(C(=O)Cc1c(C)noc1C)CCO2 (stereo not drawn)	-0.6	74.9*	-3.9	0.5	-4.9	-3.6
Cc1ccc([N+](=O)[O-])c(OCCN2CCNCC2)c1	0.0	46.8	3.1	0.2	.	.
CCC(C)(C)c1ccc(OCCN2CCNCC2)cc1	0.0	72.2*	6.5	-0.2	-16.8	-7.3
CCCc1nc(Cc2ccc(OC)cc2)no1	2.3	17.8	-16.9	0.3	.	.
CNc1nc(-c2ccc3c(c2)CCN3C(C)=O)c(C)s1	1.0	21.7	-46.6	0.8	.	.
NC(=O)c1csc(-c2ccc(C(=O)NC3CC3)cc2)n1	-1.1	3.4	-0.9	-0.1	.	.
CCSC1=NSC2=NC(=O)/C(=C\c3ccc([N+](=O)[O-])cc3)C(=N)N12	0.0	-4.4	-8.0	0.2	.	.
O=C(c1ccc(F)cc1)N1CCN(Cc2cccc(Br)c2)CC1	-0.6	57.5*	8.7	0.0	-7.5	-5.8
CCCSc1nnc2c(n1)OC(c1ccc(-c3ccc([N+](=O)[O-])cc3)o1)Nc1ccccc1-2 (stereo not drawn)	0.3	17.3	-4.6	0.1	.	.
COc1cc2nc(CN(C)Cc3nccs3)nc(N)c2cc1OC	0.8	72.6*	4.7	-0.3	47.7*	100.2*
Cc1cc2c(c(=O)[nH]1)C(=O)O/C2=C\c1ccco1	-0.2	61.5*	0.2	-1.2	62.3*	4.9	AlphaScreen DR=>9.3
Cc1c(Cl)cccc1N1C(=O)CC(NNC(=O)c2ccc(F)cc2)C1=O (stereo not drawn)	-0.2	-2.0	3.2	-0.1	.	.
COc1ccc(S(=O)(=O)N2CCCC(C(=O)Nc3c4c(nn3C)CCC4)C2)cc1 (stereo not drawn)	1.5	-1.2	11.8	-0.1	.	.
CC1CC(C)CN(CC(=O)Nc2c3c(nc4ccccc24)CCC3)C1 (stereo not drawn)	0.9	73.8*	-11.2	0.0	-7.5	-5.8
O=C1N/C(=C/c2cccn2-c2ccccc2)C(=O)N1Cc1ccccc1F	-0.8	55.2*	12.9	-0.1	3.2	-0.3
O=[N+]([O-])c1ccccc1-c1cnn(-c2ccccc2)c1	-1.0	9.3	-52.5	0.0	.	.
c1ccc(-c2ccccc2OCCOCCN2CCNCC2)cc1	2.8	75.5*	9.3	0.0	8.1	-3.3
N#Cc1ccccc1OCC(=O)N/N=C/c1ccc(O)c([N+](=O)[O-])c1	1.3	-5.9	-14.2	-0.1	.	.
CCOc1ccccc1/C=N\NC(=O)c1ccco1	-0.5	69.9*	-42.1	-0.4	1.6	9.2
Cc1ccc(CN2CCN(CC3CC4C=CC3C4)CC2)cc1 (stereo not drawn)	0.1	74.2*	4.7	0.0	-5.5	-1.8
O=C(NNC(=S)Nc1ccc(Cl)c(Cl)c1)c1ccccn1	-0.1	113.6*	39.3*	-1.0	109.9*	100.2*
COCCNC(=O)N1CCN(Cc2nc3ccccc3n2C)CC1	0.4	78.4*	4.9	-0.2	8.4	19.7
c1ccc2cc(CN3CCSCC3)ccc2c1	0.6	57.5*	-5.7	0.0	0.9	-0.2
SMILES	GPR151 ag	MITF inh	TEAD-YAP block	FBW7 activator	MITF inh conf	AlphaScreen intf2	others
COc1ccc(S(=O)(=O)NCC(c2ccc3c(c2)CCCN3C)N2CCOCC2)cc1C (stereo not drawn)	1.4	-1.6	-4.9	0.0	.	.
Cc1ccnc(N2CCC(C(=O)Nc3ccc(C)c(Cl)c3)CC2)n1	0.1	8.7	-4.3	-0.1	.	.
O=C(Nc1ccc2c3c(cccc13)CC2)c1ccccc1Oc1ccccc1	0.3	0.8	-0.9	0.1	.	.
O=C(Cn1nnc2ccccc21)NC1(c2ccc3c(c2)OCO3)CCCC1	1.9	9.7	-10.9	0.1	.	.
Cc1cc(C)nc(-n2nc(C)c3c2NC2=C(C(=O)CCC2)C3c2ccc(C#N)cc2)n1 (stereo not drawn)	1.1	-4.3	4.4	-0.3	.	.
Fc1ccc(N2CCN(Cc3ccc(Br)o3)CC2)cc1	1.7	50.6*	0.0	0.1	3.3	5.7
